The results in this text go back to PubChem BioAssay (NCI).

The panel holds about 83,000 compounds, 20% with a hit somewhere; the sample as a whole holds those more often.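 Treatment: one concentration, 48 hours, 96-well format. Scoring: percent growth, with anything below 10 considered active.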 Values without a mark were called inactive. The source made the active and inactive calls.

Among the test systems are NCI-H23 lung; NCI-H226 lung; NCI-H322M lung; HOP-62 NSCLC; NCI-H460 lung; HOP-92 NSCLC; NCI-H522 lung; A549/ATCC NSCLC; 786-0 renal; COLO 205 colon; DU-145 prostate; K-562 leukemia; MDA-MB-231 breast; RXF 393 renal; SF-268 CNS; SF-295 CNS; SF-539 CNS; UACC-257 melanoma; M14 melanoma; MALME-3M melanoma.
What all share (assay): NCI-60 one-dose screen, 48 h (100 = growth as untreated, 0 = no growth, -100 = all killed)
What all share (conditions): 10 µM unless noted

Turning to `O=C(N/N=C\c1c(O)ccc2ccccc12)C1CC1`, the growth is 36.4% with NCI-H23 lung; 79.6% with NCI-H226 lung; 33.7% with NCI-H322M lung; 55.8% with HOP-62 NSCLC; 32.9% in the test with NCI-H460 lung; 43.1% in the test with HOP-92 NSCLC. Further, the growth is 11.6% in the test on NCI-H522 lung; 58.4% in the test on A549/ATCC NSCLC; 49.6% in the test with 786-0 renal; 96.3% with COLO 205 colon; 69.1% in the test on DU-145 prostate; 34% with K-562 leukemia. For the same compound, the growth is 38.5% with MDA-MB-231 breast; 50.4% with RXF 393 renal; 42.3% in the test on SF-268 CNS; 30% in the test on SF-295 CNS; 33.2% in the test with SF-539 CNS; 11.2% with UACC-257 melanoma. In addition, the growth with M14 melanoma was 39.9%.
In the case of `CCN(CC)CCCCCCNc1ccnc2cc(Cl)ccc12`, the growth with NCI-H23 lung was 83.4%; in the test on NCI-H226 lung, 108%; in the test on NCI-H322M lung, 96.2%; in the test with HOP-62 NSCLC, 82.6%; with NCI-H460 lung it was 92.9%; in the test with HOP-92 NSCLC, 98.8%. Moreover, the growth with NCI-H522 lung is 125%; in the test on A549/ATCC NSCLC, 96.2%; with 786-0 renal, 90.9%; in the test with COLO 205 colon, 9.2% (active); with DU-145 prostate, 92.8%; with K-562 leukemia, 30.1%. In addition, the growth in the test on MALME-3M melanoma is 99.6%; in the test on MDA-MB-231 breast it was 51.8%; in the test with SF-268 CNS it was 77.4%; in the test on SF-295 CNS it was 97%; with SF-539 CNS, 52.5%; in the test with UACC-257 melanoma, 102%. For the same compound, the growth in the test with M14 melanoma is 38%.
Regarding `COc1cc2[nH]c(C(=O)c3cc(OC)c(OC)c(OC)c3)c(N)c2cc1C#CC1CC1`, the growth is 50.3% with NCI-H23 lung; 50.2% in the test with NCI-H226 lung; 52.7% in the test with NCI-H322M lung; 42.1% in the test on HOP-62 NSCLC; 13.5% with NCI-H460 lung; 17.2% with HOP-92 NSCLC. Besides, the growth was -4.22% (active) with NCI-H522 lung; 42.9% in the test on A549/ATCC NSCLC; 38.7% with 786-0 renal; 8.48% (active) with COLO 205 colon; 28.9% in the test on DU-145 prostate; 30.2% with K-562 leukemia. Also, the growth in the test on MALME-3M melanoma is 52.4%; with MDA-MB-231 breast it was 58.4%; in the test on RXF 393 renal it was 19.6%; in the test on SF-268 CNS it was 40.7%; in the test with SF-539 CNS it was -38.7% (active); in the test with UACC-257 melanoma it was 67.9%. Also, in the test on M14 melanoma, the growth was 22%.
Take `COc1cccc2c1C(=O)c1c(O)c3c(c(O)c1C2=O)C[C@@](O)(C(=O)CO)C[C@@H]3OC1C[C@H](N)[C@H](O)[C@H](C)O1` (some centres not stated): the growth with NCI-H23 lung is -33.5% (active); in the test on NCI-H226 lung, -40.5% (active); with NCI-H322M lung, -2.94% (active); in the test with HOP-62 NSCLC, -29.2% (active); in the test with NCI-H460 lung it was 0.418% (active); with HOP-92 NSCLC, -26.2% (active). Further, the growth in the test on NCI-H522 lung is -61.1% (active); in the test with A549/ATCC NSCLC, 8.81% (active); in the test with 786-0 renal it was 6.46% (active); in the test with COLO 205 colon, -81.6% (active); with DU-145 prostate, 3.11% (active); in the test with K-562 leukemia, -2.21% (active). Further, the growth was -57.6% (active) in the test with MALME-3M melanoma; -9.32% (active) in the test on MDA-MB-231 breast; -31.7% (active) in the test on SF-268 CNS; -22.4% (active) in the test with SF-295 CNS; -29.8% (active) in the test on SF-539 CNS; -35% (active) with UACC-257 melanoma. In addition, in the test on M14 melanoma, the growth is -71.6% (active).
For the compound `O=C1C=Cc2ncccc2C1=O`, the growth was 70% in the test with NCI-H23 lung; 81.8% in the test on NCI-H226 lung; 97.7% in the test on NCI-H322M lung; 99.7% in the test with HOP-62 NSCLC; 111% with NCI-H460 lung; 97% in the test with HOP-92 NSCLC. The growth in the test on NCI-H522 lung is 88.8%; with A549/ATCC NSCLC, 105%; with 786-0 renal, 103%; in the test on COLO 205 colon it was 54%; with DU-145 prostate, 78.9%; in the test on K-562 leukemia, 0.688% (active). Moreover, the growth in the test with MALME-3M melanoma is 89.9%; in the test with RXF 393 renal, 106%; with SF-268 CNS, 97%; in the test with SF-295 CNS, 102%; in the test on SF-539 CNS, 86.3%; with UACC-257 melanoma it was 88.1%. Moreover, the growth in the test with M14 melanoma is 95.5%.
With `c1ccc(C2Cc3ccccc3C2=NC2CCCCC2)cc1` (configuration not stated), the growth was 98.1% in the test on NCI-H23 lung; 100% with NCI-H226 lung; 102% with NCI-H322M lung; 113% in the test with HOP-62 NSCLC; 116% in the test on NCI-H460 lung; 68.4% in the test with HOP-92 NSCLC. Also, the growth with NCI-H522 lung is 88.8%; in the test on A549/ATCC NSCLC it was 103%; in the test with 786-0 renal, 97.5%; in the test with COLO 205 colon it was 115%; in the test with DU-145 prostate, 115%; in the test with K-562 leukemia, 99.6%. For the same compound, the growth with MALME-3M melanoma is 116%; with MDA-MB-231 breast it was 97.2%; in the test with RXF 393 renal it was 110%; in the test on SF-268 CNS it was 102%; with SF-539 CNS it was 89.3%; in the test on UACC-257 melanoma it was 110%. In the test on M14 melanoma, the growth is 91.7%.
Regarding `O=C1C=C(C(O)c2ccc(O)cc2)C(=O)c2ccccc21` (configuration not stated), the growth with NCI-H23 lung is 89.2%; with NCI-H226 lung it was 112%; with NCI-H322M lung it was 95.2%; in the test on HOP-62 NSCLC it was 116%; in the test with NCI-H460 lung, 107%; in the test with HOP-92 NSCLC it was -2.83% (active). Also, the growth in the test on NCI-H522 lung was 92.8%; in the test on A549/ATCC NSCLC it was 104%; in the test on 786-0 renal it was 106%; in the test with COLO 205 colon, 100%; in the test on DU-145 prostate, 107%; in the test on K-562 leukemia it was 97.2%. Also, the growth in the test on MALME-3M melanoma was 95.6%; with MDA-MB-231 breast it was 83.5%; with RXF 393 renal, 147%; in the test on SF-268 CNS, 108%; with SF-539 CNS, 106%; with UACC-257 melanoma, 107%. For the same compound, the growth in the test on M14 melanoma was 79.5%.
With `CCN(CC)CCCCCNc1cc(OC(=O)c2ccccc2)cc2cccnc12`, the growth in the test on NCI-H23 lung is 92%; in the test with NCI-H226 lung it was 118%; with NCI-H322M lung, 102%; in the test with HOP-62 NSCLC, 98.7%; in the test on NCI-H460 lung, 163%; with HOP-92 NSCLC it was 99.1%. For the same compound, the growth in the test on NCI-H522 lung is 124%; in the test on A549/ATCC NSCLC, 122%; with 786-0 renal it was 100%; with COLO 205 colon it was 17.3%; in the test on DU-145 prostate it was 111%; in the test on K-562 leukemia, 23.8%. The growth in the test with MALME-3M melanoma was 95.3%; in the test on MDA-MB-231 breast it was 88.2%; in the test with SF-268 CNS, 93.2%; in the test with SF-295 CNS, 110%; in the test with SF-539 CNS, 150%; in the test with UACC-257 melanoma, 120%. Besides, the growth with M14 melanoma was 101%.
